# PubChem BioAssay (NCI)
# The panel holds about 83,000 compounds, 20% with a hit somewhere; the sample as a whole holds those more often.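 The test compound was applied at a single concentration to cells in 96-well plates for 48 hours, and percent growth was recorded.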 Values without a mark were called inactive. Activity calls are given as the source filed them.
# System: TK-10 renal
# Test: NCI-60 one-dose screen, 48 h (100 = growth as untreated, 0 = no growth, -100 = all killed)
# Conditions: 10 µM
# Procedure: Growth inhibition of the TK-10 human tumor cell line is measured as a screen for anti-cancer activity. Cells are grown in 96 well plates and exposed to the test compound for 48 hours. Compounds are tested at a single concentration, which is 10^-5 M for most compounds. The reported endpoint is percent growth (GI% or GIPRCNT), where numbers from 0 - 100% represent growth inhibition, and numbers from -100% - 0 represent cell death. For example, a value of 40 represents 60% growth inhibition. A value of 0 means no net growth occurred over the course of the experiment. A value of -40 indicates 40% of cells at the beginning of the experiment died by the end of the experiment. A value of -100 means all cells are dead at the end of the experiment.
# NCI-60 Human Tumor Cell Lines Screen was performed using the standard one-dose NCI protocol, which is described in more detail at https://dtp.cancer.gov/discovery_development/nci-60/default.htm.
# Compounds with GIPRCNT values below 10 were considered active. Activity score was based on GIPRCNT using the following formula: […]
# Score is 0 for GIPRCNT values of 100 or above, 50 for GIPRCNT values of 0, and 100 for GIPRCNT values of -100.
row,SMILES,growth
1,CCOC(=O)c1cc(C(=O)c2cc(OC)c(OC)c(OC)c2)n2c1ccc1c3cccnc3ccc12,85.3%
2,Clc1ccc(Cc2ccncc2)cc1,130%
3,C/C=C/C1=CN2C(=O)c3cc(OC4OC(C)C(NC)C(C)(O)C4O)c(C)c(O)c3N=C[C@@H]2C1 (stereo not given in full),16.2%
4,O=c1oc2c(cc1-c1ccc(F)cc1)C(O)Oc1ccccc1-2 (stereo not given),72.3%
5,NC(N)=N/N=C(\N=Nc1ccccc1)c1ccc(Cl)cc1,65.8%
6,COc1ccc(-c2nn(-c3cccc(Cl)c3)cc2-c2c(C#N)c(N)n(N)c(=O)c2C#N)cc1,59.8%
7,CN(C)CCCSc1ccccc1NC1=C(Cl)C(=O)C(Nc2ccccc2SCCCN(C)C)=C(Cl)C1=O,13.8%
8,CC1=CC2C(C(O)CC3(C)C2CC(C)C32OCOC23COCO3)C2(C)C/C(=C/O)C(=O)C=C12 (stereo not given),42.7%
9,C=C1CCC2(C#N)[C@H]3[C@H](CC[C@@H]2C)[C@@H](C)C[C@@H](CC(C)(C)NC(=O)CN2CCC2=O)[C@H]13 (stereo not given in full),81.4%
10,COCCn1cc(-c2nc(-c3cccnc3)cs2)c2cc(F)ccc21,80.4%
11,CCN(CC)CCN1c2nc3ccccc3cc2Sc2cc3ccccc3nc21,82%
12,Cc1ccc(S(=O)(=O)N(C)CCCCCC(=O)O)cc1,89.4%
13,CCCC1(CN2c3ccccc3Sc3ccc(Cl)cc32)CCN(CC)C1 (stereo not given),-56.6% (active)
14,CN(C)CCCN1c2ccccc2CCc2ccc(Cl)cc21,71.3%
15,CCN1C(=O)CC(SC2CC(=O)N(CC)C2=O)C1=O (stereo not given),89.4%
16,CCOC(=O)CSc1nc(-c2cc(OC)ccc2OC)cc(-c2ccc(OC)cc2)c1C#N,75.7%
17,COc1ccc2c(c1)C(CC(=O)NN)CCC2 (stereo not given),98.7%
18,O=C(/C=C/C=C/c1c(C2CC2)nc2ccccc2c1-c1ccc(F)cc1)c1cccs1,22.4%
19,C#CC(C)(O)[C@@H]1C[C@H](CC(=O)O)C1(C)C (stereo not given in full),114%
20,COc1ccc(C(=O)N2C=Cc3ccccc3C2C#N)cc1 (stereo not given),100%

row,SMILES,growth
1,O=c1cn[nH]c2ccc(Br)cc12,95.4%
2,C[C@@H](C[C@H](CCO)c1ccccc1)c1ccc2ccccc2c1,-6.8% (active)
3,CCOC(=O)N/N=C/c1ccc(OC)c(OC)c1,123%
4,Oc1cccc(-c2nc3sccn3c2-c2ccncn2)c1,123%
5,CN1CCc2c(sc3nc4n(-c5ccc(Cl)cc5)c(=O)[nH]n4c(=O)c23)C1,88.3%
6,NS(=O)(=O)c1ccc(Br)cc1,90.4%
7,CCn1cc(CNc2ccc(C(=O)Nc3ccc4ccccc4c3)cc2)c(C)n1,1.78% (active)
8,CCN(CC)CCCC(Nc1c2ccc(Cl)cc2nc2ccc(OC)cc12)c1ccc(F)cc1 (stereo not given),-59.6% (active)
9,COc1ccc(-c2csc(NC(=O)c3ccc(Cc4n[nH]c(=O)c5cccnc45)cc3)n2)cc1,115%
10,CCN(CC)CCNc1ccc(C)c2sc3cc(Cl)ccc3c(=O)c12,50.6%
11,O=C(CCCSc1nc(-c2ccccc2)cc(-c2ccc(Cl)cc2)n1)NO,21.9%
12,O=C(CSc1nnc(-c2cccnc2SCc2ccccc2)o1)Nc1nc(Cl)cc(Cl)n1,109%
13,CCOC(=O)c1cc(C(=O)c2ccc(F)cc2F)n2ccccc12,115%
14,CC(C1=C(CN(C(=O)Cc2cn(-c3ccccc3)nc2-c2ccc(Cl)cc2)C(C)C)Cc2ccccc21)c1ccccn1 (stereo not given),70.3%
15,O=C(CCCCCCC(=O)Nc1ccccc1)NO,6.84% (active)
16,CCCCc1oc2ccccc2c1C(=O)c1cc(I)c(OCCN(CC)CC)c(I)c1,-40.5% (active)
17,Cc1cc(C(C#N)c2ccc(Cl)cc2)c(Cl)cc1NC(=O)c1cc(I)cc(I)c1O (stereo not given),65.3%
18,CCCc1nc(C(C)(C)O)c(C(=O)O)n1Cc1ccc(-c2ccccc2-c2nn[nH]n2)cc1,96.8%
19,Cc1ccc(C(=O)/C=C/c2ccccc2)s1,108%
20,O=C(/C=C/c1cccc(B(O)O)c1)c1cccc(B(O)O)c1,-11.7% (active)
